Screens as filed in PubChem BioAssay.
FBPA Giardia inh: Giardia lamblia aldolase inhibition; A8B2U2; purified Giardia FBPA; Potency, µM (doses to about 59.6 µM), most hits filed as inhibitors; 290,000 tested, 0.71% active; note: nearly all actives have a fitted effect of over 55% in size
Target sequence (A8B2U2 whole entry, looked up): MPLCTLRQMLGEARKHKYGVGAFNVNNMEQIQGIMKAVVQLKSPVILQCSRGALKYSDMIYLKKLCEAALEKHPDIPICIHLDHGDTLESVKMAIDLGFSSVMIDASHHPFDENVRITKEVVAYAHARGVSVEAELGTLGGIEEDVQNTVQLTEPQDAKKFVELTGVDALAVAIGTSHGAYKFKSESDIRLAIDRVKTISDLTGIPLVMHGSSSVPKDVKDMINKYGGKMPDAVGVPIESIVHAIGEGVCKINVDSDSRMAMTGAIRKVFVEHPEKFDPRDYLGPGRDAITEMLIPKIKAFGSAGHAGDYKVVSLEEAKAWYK
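40 nM FBPA preincubated 10 min at RT with compound (up to 57.5 uM final), then substrate plus GAPDH/TPI/NAD/arsenate coupling and diaphorase/resazurin added. Fluorescence read after 20 min at RT, 525/598 nm.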
RE007 growth inh: less growth of the S. pombe RE007 Vpr strain; 360,000 tested, 0.21% active; AID 651644; Potency, µM (top dose mostly 92.2 µM), usual class: inhibitors; S. pombe RE007 Vpr strain, BacTiter-Glo ATP luminescence, 24 h; active = well fitted falling curve with a large enough effect; inconclusive = small, poorly fitted or top-dose-only effect; inactive = no such curve, though single readings can be large or run the other way; note: nearly all actives have a fitted effect of over 50% in size
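Fission yeast RE007 carrying one integrated HIV-1 vpr copy, seeded at OD 0.01 in PMG+AL medium with 23 nL pinned compound. Grown 24 h at 30 degrees; viability read by BacTiter-Glo luminescence after 5 min.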
Cycloheximide cs: affects cycloheximide protein synthesis inhibition readout, counter-screen. cell reporter, cycloheximide protein synthesis inhibition counterscreen. max response, %. 300,000 tested, 12% active; in the data active = max response mostly above about 13%, no sharp cut-off; inactive = mostly below about 14%; note: read at 38.3 µM for the half of the compounds with a filed dose
Tb PYK inh: inhibitors of Trypanosoma brucei pyruvate kinase | AID 624173 | 410,000 tested, 0.12% active | Potency, µM (series often up to 76.8 µM), usual class: inhibitors | Q57TT1 | TbPYK enzyme, Kinase-Glo Plus ATP luminescence, 45 min; note: nearly all actives have a fitted effect of over 50% in size
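Luminescent Kinase-Glo Plus end-point after 45 min room-temperature reaction of T. brucei pyruvate kinase started with 130 uM ADP (final). Buffer TEA 50 mM pH 7.2 with KCl, MgCl2, BSA, Tween-20; titration-based qHTS with fitted concentration-effect curves.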
Shiga inhibitor: Shiga toxin inhibition; AID 2315; inhibition, % at 38.7 µM; 290,000 tested, 9.2% active; Vero cells, Shiga toxin protein synthesis inhibition reporter; in the data active = inhibition mostly above about 28%, no sharp cut-off; inactive = mostly below about 43%
LmPK inh: blocks Leishmania mexicana pyruvate kinase activity. Q27686. purified LmPK, Kinase-Glo ATP luminescence, 1 h. Potency, µM (titrated, usually from 57.5 µM), hits mostly inhibitors. 290,000 tested, 0.37% active
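qHTS format; LmPK 0.1 nM; substrates PEP 0.5 mM and ADP 0.1 mM. One-hour room-temperature incubation, then coupled luciferase luminescence; 0.5 nM enzyme wells mark activation.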
Numbers stand for hits; n = inactive; u = inconclusive; x = no result given; [ ] = dose if it differs, or a comment. Many of the other results were omitted from the sample, so hits are more common in it than they were. Unless noted, calls come from the whole dose curve; as a rule, active = well fitted curve in the direction sought with a large enough effect; inconclusive = small, poorly fitted or top-dose-only effect, or another doubt; inactive = no such curve, though single readings can be large; an effect the other way counts as inactive or inconclusive.

SMILES	FBPA Giardia inh	RE007 growth inh	Cycloheximide cs	Tb PYK inh	Shiga inhibitor	LmPK inh
COc1ccc(/C=N/NC(=O)c2cnccn2)cc1O	n	n	65.3	n	38.4	n
N#Cc1c(NC(=S)NC(=O)c2ccccc2)sc2c1CCCC2	n	n	34	n	35	n
O=C(Nc1cccc([N+](=O)[O-])c1)c1ccc([N+](=O)[O-])o1	x	n	x	n	x	x
CCOC(=O)C1=C(C)NC(C)=C(C(=O)OC)[C@@H]1c1cccc([N+](=O)[O-])c1	n	x	x	x	x	x
Cc1nc(C#N)c(N/N=C/c2c(F)cccc2Cl)o1	n	n	28.1	n	n	n
Cc1cc(NC(=O)c2cc(-c3ccc(C)c(C)c3)nc3ccccc23)no1	n	n	n	n	20.1	n
O=C(c1ccc([N+](=O)[O-])cc1)N1CCN(c2cccc3[nH]ccc23)CC1	n	n	n	n	n	n
Cc1cc2nc(-c3ccc(SCC(=O)Nc4ccc(S(=O)(=O)NC5CC5)cc4)nc3)[nH]c2cc1C	n	n	46	n	70	n
O=C(NCCSCc1ccco1)Nc1ccccc1	n	n	48	n	n	n
COCC1CCCN(C(=O)c2ccc3oc(Cc4ccc(Cl)cc4)nc3c2)C1 (stereo unspecified)	x	n	n	n	n	n
CCCCCCN1C[C@H](O)[C@@H](n2cc(C3CC3)nn2)C[C@@H]1c1ccc(OC)cc1	x	n	x	n	x	x
Cc1ccc(C)n1-c1ccccc1N	u	x	24	x	n	n
Nc1c(-c2ccc(F)c(F)c2)nc2ncccn12	x	n	x	x	x	x
COc1cc(SC)ccc1C(=O)OCc1nc2ccsc2c(=O)[nH]1	x	n	x	n	x	x
COc1ccccc1CNC(=O)CSc1ncc(S(=O)(=O)c2ccc(C)c(Cl)c2)c(=O)[nH]1	x	x	x	n	x	x
C[C@@H](NC(=O)C(=O)c1c[nH]c2ccccc12)c1ccccc1	x	n	x	n	x	x
Cc1cc(C)n2nc(SCC(=O)Nc3cc(Cl)ccc3C)nc2n1	x	x	x	n	x	x
CN(C)/C=C1\SC(=S)N(c2ccc(F)cc2)C1=O	n	n	33	n	n	n
CCCOc1ccc(/C=C/C(=O)N2CCN(c3ccccn3)CC2)cc1	n	n	n	n	n	n
COc1ccc(-c2nc3ccccc3o2)cc1NC(=O)C(C)(C)Oc1ccc(Br)cc1	x	x	x	n	x	x
CCc1n(CC(O)COC2CCCCC2)c2ccccc2[n+]1C (stereo unspecified)	n	n	n	n	n	n
CC(C(=O)NC1(C#N)CCCCC1)N(C)CC(=O)Nc1ccc(Cl)c(Cl)c1 (stereo unspecified)	x	n	x	n	x	x
O=C(Nc1nc(-c2ccccc2)cs1)c1ccc(=O)[nH]c1	n	n	24	n	67	n
O=C(Cn1cnc2ccccc21)c1ccccc1	n	n	n	n	n	n
CCOCCCNC(=O)c1c(NC(=O)c2cc(=O)c3ccccc3o2)sc2c1CCC2	x	x	x	n	x	x
SMILES	FBPA Giardia inh	RE007 growth inh	Cycloheximide cs	Tb PYK inh	Shiga inhibitor	LmPK inh
CCOC(=O)Cc1nnc(-c2ccccc2)o1	n	n	22	n	n	n
O=C(CN(Cc1ccco1)C(=O)c1ccc(F)cc1)Nc1ccccc1Br	x	n	x	n	x	x
CCc1ccc(C(=O)COC(=O)c2ccc(Cl)nc2)cc1	n	n	42	n	65	n
Cc1cc2nc(-c3ccc(OCc4ccc(F)cc4)cc3)cc(C(F)(F)F)n2n1	x	x	x	n	x	x
COc1ccc(CN(C)C(=O)c2cccc(C(=O)N(C)Cc3ccc(OC)cc3)c2)cc1	n	n	n	n	n	n
C/C(=N\NC(=O)COc1ccc([N+](=O)[O-])cc1)c1ccco1	x	n	x	n	x	x
CCOC(=O)c1cc2c(C)n(-c3ccc(C)cc3)c(C)c2ccc1=O	n	n	35	n	120	n
NS(=O)(=O)c1ccc(CCNC(=O)c2ccc3nccnc3c2)cc1	x	n	x	n	x	x
C(=N\N=C\c1cccs1)/c1cccs1	n	n	45	n	71	n
COc1cc(S(=O)(=O)N2CC(=O)Nc3ccccc32)ccc1NC(C)=O	n	n	n	n	n	n
COc1ccc(Cl)cc1C(=O)NNC(=O)CN1C(=O)C2CC=CCC2C1=O (stereo unspecified)	n	n	n	n	n	n
COc1ccc(C2c3[nH]c4ccccc4c3CCN2C(=O)c2cc3ncccn3n2)c(F)c1 (stereo unspecified)	n	n	n	n	n	n
Fc1ccc(OCc2nc(-c3ccc(Br)o3)no2)c(F)c1	n	n	18	n	62	n
CN(Cc1ccccc1)S(=O)(=O)c1ccc(Cl)c(C(=O)OCC(N)=O)c1	n	n	19.9	n	36.8	n
CC(Oc1ccc(F)cc1)C(=O)NCC1(N(C)C)CCCCC1 (stereo unspecified)	x	x	x	n	x	x
CCN(CC)C(=O)COc1ccc2oc(-c3ccco3)cc(=O)c2c1	n	n	19	n	n	n
O=C(CSc1cn(CCNC(=O)c2ccccc2)c2ccccc12)NCc1ccco1	n	n	36	n	53	n
O=C(N/N=C/c1ccc(OCc2ccccc2)cc1)c1ccncc1	n	n	13.0	n	n	n
COc1ccccc1CN1CCCC2(CCN(S(=O)(=O)c3ccccc3)CC2)C1	n	x	x	n	x	x
Cc1ccc(S(=O)(=O)N2C[C@H]3C(=O)C[C@@H](c4cccc(Cl)c4)N(S(=O)(=O)c4ccc(C)cc4)[C@H]3C[C@H]2c2ccc(Cl)cc2)cc1	x	n	x	n	x	x
FC(F)(F)c1cccc(N2CCC(N=CN3CCCCCC3)=N2)c1	n	n	39	n	49	n
COCCN(CC(=O)Nc1cccc(C)c1C)C(=O)c1oc2c(Cl)cccc2c1C	x	n	x	n	x	x
O=c1c(Br)c(N2CCOCC2)cnn1-c1ccccc1	n	n	18	n	92	n
O=C(NC1CCCCCC1)C1CCC(=O)N(Cc2ccccc2F)C1 (stereo unspecified)	n	n	27	n	n	n
O=c1c2oc3ccccc3c2ncn1Cc1ccccc1F	n	n	30	n	n	n
CC(=O)Nc1ccccc1OCc1nnc(-c2ccccc2Cl)o1	n	n	n	n	n	n
CC(C)c1ccc(NC(=O)C(c2ccccc2)N2CCOCC2)cc1 (stereo unspecified)	n	n	n	n	n	n
COc1ccc(NC(=O)c2csc(Cc3ccc(Cl)cc3)n2)cc1	n	n	n	n	n	n
O=C(NCc1ccccn1)c1cc(-c2ccc(-c3ccccc3)cc2)nc2ccccc12	n	n	19.9	n	128.3	n
COC(=O)c1cc(=O)n(-c2ccc(C(F)(F)F)cc2)[nH]1	n	n	n	n	n	n
